The panel holds about 83,000 compounds, 20% with a hit somewhere; the sample as a whole holds those more often.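 Compound tested at a single concentration for 48 hours in 96-well plates; a percent growth value below 10 was scored as active.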 Unmarked numbers belong to inactive results. Calls of active or inactive are those of the source.
Test system: HL-60(TB) leukemia
Assay: NCI-60 one-dose screen, 48 h (100 = growth as untreated, 0 = no growth, -100 = all killed)
Details: 10 µM unless noted

SMILES | growth
O=C(NCCCNc1cc(-c2cn(-c3ccccc3)nc2-c2cccc(O)c2)ccn1)c1cccc(O)c1 | 35.2%
CC(C)(C)c1ccc(Cn2c(-c3nonc3N)nc3ccccc32)cc1 | 51.4%
COC(=O)CC[C@@H]1O[C@@H](c2ccc(F)cc2)[C@@H](O)[C@H]1O | 113%
CCNC(=O)Nc1ncccc1OCc1ccc(F)cc1 | 95.5%
COc1ccc(-c2nc3ncccn3c2-c2nnc(-c3ccsc3C)o2)cc1 | 92.5%
O=C1CSC(c2ccccc2)N1c1ccccc1 (stereo unspecified) | 99.7%
CNCCNc1nc2ccccc2c2c(=O)c3cc(F)ccc3sc12 | -33.1% (active)
C=C[C@]1(C)C=C2C(=O)[C@@]3(O)OC[C@@]4(CCCC(C)(C)C43O)C2(O)C(O)C1 (stereo partly specified) | -73.9% (active)
CC1(C)CC(=O)C2=C(C1)N(c1ccc(F)cc1F)C(N)=C(C#N)C2c1cc(Br)ccc1F (stereo unspecified) | 99.4%
Cc1c(NCc2nnc3n(Cc4ccccc4)c(=O)c4c5c(sc4n23)CCCC5)c(=O)n(-c2ccccc2)n1C | 80%
CCCC1OC(c2ccc(C(C)C)cc2)OCC1CC (stereo unspecified) | 92.7%
O=C(O)c1cccc2c1C(=O)N(c1ccc3c(c1)Cc1ccccc1-3)C2=O | 112%
O=c1c2cccc3c(N4CCOCC4)ccc(c32)c2nc3ccccc3n12 | 80.2%
COc1cc(Nc2ncc3c(n2)-c2ccc(Cl)cc2C(c2c(F)cccc2OC)=NC3)ccc1C(=O)O | 45.4%
CCCC(CCC)NCC(O)c1cc(-c2ccc(C(F)(F)F)cc2)nc(C(F)(F)F)c1 (stereo unspecified) | -46.3% (active)
COc1ccc2nc(C)cc(Sc3nc4ccccc4s3)c2c1 | 6.64% (active)
COc1cccc(-c2nn(-c3ccccc3)cc2-c2ccnc(NCCCNS(=O)(=O)c3ccc(C(F)(F)F)cc3)c2)c1 | 12.4%
NNC(=O)c1ccccc1N | 122%
CC1(C)CC[C@]2(C(=O)N[C@H](CO)Cc3ccccc3)CC[C@]3(C)C(=CC[C@@H]4[C@@]5(C)CCCNC(C)(C)[C@@H]5CC[C@]43C)[C@@H]2C1 | 31.2%
O=C(CN1CCN(c2ccc(Cl)cc2)CC1)N1CCN(c2nnc(-c3ccccc3)c(-c3ccccc3)n2)CC1 | -50.1% (active)
COc1ccc(N=c2nc3sc4cc(Cl)ccc4n3c(N)c2C#N)cc1 | 119%
COc1cc(NC(=O)CCSc2nc3ccc(C)cc3c(=O)n2Cc2ccccc2)cc(OC)c1OC | 116%

SMILES | growth
N[C@H]1CCC[C@@H]1NCCCCN1C(=O)c2cccc3cccc(c23)C1=O | 85.5%
Cc1ccc2c(C(C[N+](=O)[O-])c3ccccc3)c(-c3ccccc3)[nH]c2c1 (stereo unspecified) | -10.4% [9.5 µM] (active)
COc1cc2cc(Oc3ccc(NC(=O)c4ccc(Cl)c(C(F)(F)F)c4)cc3)c(C)nc2cc1OC | 17.4%
O=C(O)c1cn(C2CC2)c2cc(N3CCN(Cc4ccc5ccccc5c4O)CC3)c(F)cc2c1=O | 69.7%
COc1ccc(C(=O)N2c3ccccc3Sc3ccccc32)c(C(F)(F)F)c1 | 2.01% (active)
C[C@@H](C[C@H](CCO)c1ccccc1)c1ccc2ccccc2c1 | -38.5% (active)
COc1ccc(/C=C2\Oc3cc(OCCN4CCCC4)ccc3C2=O)c(OC)c1 | 75.6%
O=C(NCCNC(=O)Oc1cccc2ccccc12)Oc1cccc2ccccc12 | 79.7%
CCOC(=O)C1=C(C)N2C(=NC3=C(CCCC/C3=C\c3ccccc3)C2c2ccccc2)S1 (stereo unspecified) | 101%
c1ccc(-c2nc([P+](c3ccccc3)(c3ccccc3)c3ccccc3)c(N3CCOCC3)o2)cc1 | -12% (active)
O=C(NCCCNc1cc(-c2cn(-c3ccccc3)nc2-c2cccc(O)c2)ccn1)c1ccc(F)cc1 | -2.74% (active)
CC(=O)Oc1cccc(OC(C)=O)c1OC(C)=O | 103%
O=C1c2cccnc2C(=O)c2c1c(C(=O)OCCCN1CCCCC1)c1ccccn21 | -21.6% (active)
Cc1cc(N=C2C=CC(=[N+](C)C)C=C2)c(N)cc1N | 122%
CCCCn1c(C(=O)c2c[nH]c3ccccc23)n[nH]c1=S | 90.8%
CN1CCN(Cc2ccc(NC(=O)c3cncc(C#Cc4cnc(N)c5ncccc45)c3)cc2C(F)(F)F)CC1 | 13%
O=C(O)C1CN(c2cccc(Cl)c2)N(c2cccc(Cl)c2)C1=O (stereo unspecified) | 95.3%
O=S(=O)(O)C(Nc1ccccc1)c1ccccc1 (stereo unspecified) | 87.2%
Nc1c(C(=O)Nc2ccccc2)sc2nc3c(cc12)CN(C(=O)OCc1ccccc1)CC3 | 17.1%
CCOc1nc(-c2ccccc2)cc2c(O)c(C(=O)NN)[nH]c(=O)c12 | 151%
COc1ccc2c(c1)-c1c(c3cc(OC)ccc3n(CCN(C)C)c1=O)C2=O | 18%
CNc1ccc(Br)c2c1C(=O)c1ccccc1C2=O | 97.1%

SMILES | growth
Cc1nn(-c2ccccc2)c(Oc2ccccc2)c1/C=N/NC(=O)Cn1c(=O)sc2ccccc21 | 5.9% (active)
CCc1ccccc1NC(=O)c1sc2nc3c(cc2c1N)CCCC3 | 2.66% (active)
CC1(C)OC2=C(CC1Br)C(=O)C(=O)c1ccccc12 (stereo unspecified) | -8.14% (active)
COc1ccc(-c2nc(-c3nc4ccc(C)cc4[nH]3)cc3c2[nH]c2ccccc23)cc1 | 31.4%
O=C(Nc1ccc(N2CCNCC2)cc1)c1[nH]ncc1Nc1ncnc2sc3c(c12)CCC3 | -49.6% (active)
CC(=O)Nc1nonc1-c1nc2ccccc2n1Cc1ccc(C(C)(C)C)cc1 | 56.8%
CCN(CC)CCCC(C)Nc1c2ccc(C)cc2nc2ccc(OC)cc12 (stereo unspecified) | 11.4%
COc1cc2c3c(n(C4CCNCC4)c(=O)c2cc1OC)-c1cc2c(cc1C3=O)OCO2 | -50.3% (active)
c1cc[n+](Cc2ccnc3ccccc23)cc1 | 84.7%
CC(C)Cn1cnc2c(=O)[nH]c(N)nc21 | 63.8%
FC(F)(F)c1cc(-c2nnc3n2N=C(Cl)CS3)cc(C(F)(F)F)c1 | 93.2%
O=C(Nc1ccccc1C(=O)N/N=C(\c1ccccc1)c1ccccn1)c1ccccc1 | -24.1% (active)
NS(=O)(=O)c1ccc(CCn2c(SCC(=O)N/N=C/c3cc4ccccc4[nH]3)nc3ccccc3c2=O)cc1 | 35.2%
N#CC1=C(N)Oc2c(sc3c(Br)cccc23)C1c1ccc(Br)cc1 (stereo unspecified) | 6.12% (active)
COc1ccc2oc(-c3ccc(Cl)cc3)c(N3CCN(C)CC3)c2c1 | 28.2%
CC1(C)CC(=O)C=C(N)C1 | 71.8%
Cn1c2c(cc(S(=O)(=O)c3ccccc3)c1=O)CCc1c-2cnn1-c1ccc(Cl)cc1 | 73.1%
O=C(NCCNc1nccc(-c2c(-c3cccc(F)c3)nc3sccn23)n1)c1ccc(Cl)cc1 | 99.1%
COC(=O)[C@H](C)NC(=O)c1ccc(NC(=O)c2[nH]c(C)c(Cl)c2Cl)c(OCCN)c1 | 95.2%
CCOC(=O)Nc1ccc2c3c(cccc13)-c1ccccc1-2 | 6.94% (active)
N=C(N)SCc1cccc2c(CSC(=N)N)cccc12 | 93.4%
O=C(O)CSCc1nnc2n(Cc3ccccc3)c(=O)c3c4c(sc3n12)CCCC4 | 94.9%

SMILES | growth
CCOC(=O)Oc1c(OC)cc(C(=O)c2ccc(OC)c(O)c2OC)cc1OC | -32.6% (active)
O=C(O)c1cc2ccccc2cc1Nc1ccccc1 | 93.3%
O=c1nc(Nc2nc3ccccc3s2)[nH]c(=O)c2ccccc12 | 94.4%
O=C1C=C[C@]2(C[C@@H](c3cccc(C(F)(F)F)c3)O[C@@H](c3cccc(C(F)(F)F)c3)O2)O1 | 8.74% (active)
COC(=O)[C@H]1CCCN1C(=O)[C@H]1CCCN1C(=O)[C@@H](Cc1c[nH]c2ccccc12)NC(=S)Nc1cc(C(F)(F)F)cc(C(F)(F)F)c1 | 31.2%
CC(=O)O[C@H]1CC[C@]2(C)[C@H]3CC=C4[C@@H]5CC(C)(C)CC[C@]5(C(=O)NCCNCCNCCN)CC[C@@]4(C)[C@]3(C)CC[C@H]2C1(C)C | -42.8% (active)
Cc1cc(N)c(S(=O)(=O)O)c(N)c1 | 98.9%
O=C1NCCN1/N=C/c1c(Cl)nc2n1CCS2 | 72.2%
COC(=O)C(Cc1cnc[nH]1)N1CC(=O)N2[C@@H](c3ccccc3)SC[C@H]2C1=O (stereo partly specified) | 90.3%
O=C(Nc1ncc(Cc2ccccc2)s1)c1sc2ccccc2c1Cl | -9.41% (active)
O=C(COc1cccc(/C=C2\CSc3ccccc3C2=O)c1)Nc1nccs1 | -76.3% (active)
CCOC(=O)c1ccc2nc(-c3c(C)nn(-c4ccccc4)c3N3CCOCC3)[nH]c2c1 | 95.4%
O=[N+]([O-])c1ccc(Oc2cccc(C(F)(F)F)c2)c([N+](=O)[O-])c1 | 14.3%
CCN(CC)CC(=O)Nc1c(C)ccc(N)c1C | 74.2%
COc1ccc(/C(C)=C(\c2ccc(Cl)cc2)c2ccc(OCCN3CCCC3)cc2)cc1F | 0.205% (active)
CCOC(=O)NC(=S)n1oc(=O)c2ccccc21 | 104%
CC(C)[C@@H]1CC[C@]2(CO2)[C@@H]2C(=O)OCC(C(=O)O)=C[C@H]21 | -12.4% (active)
CCCCc1ccc(C(N)=O)nc1 | 88.2%
O=[N+]([O-])c1ccc(OCCO)cc1 | 125%
COc1cccc(NC(=O)c2cccc(C3CCc4c(cc(OC)c(OC)c4OC)O3)c2)c1 (stereo unspecified) | 44.2%

Reference: PubChem BioAssay (NCI)
